Assay outcomes: PubChem, National Center for Advancing Translational Sciences (NCATS)
Sampled rows, rich in hits. Any-hit rate of the full collection: about 21%.
Pf growth 96h = P. falciparum growth inhibition at 96 hour, primary screen for plastid delayed-death inhibitors. AID 504834. P. falciparum luciferase reporter growth, 96 h. Potency, µM (doses to about 28.7 µM), usual class: inhibitors. 320,000 compounds, 6.9% hits
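Parasite growth measured via integrated firefly luciferase reporter in P. falciparum. Infected erythrocytes at 2% hematocrit, 0.05% parasitemia final were treated 96 hours at 37 C under 5% CO2, and luminescence was read.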
FBPA Giardia inh = Giardia lamblia aldolase inhibition; 290,000 compounds, 0.71% hits; Potency, µM (series often up to 59.6 µM), most hits filed as inhibitors; purified Giardia FBPA; A8B2U2; further: nearly all actives have a fitted effect of over 55% in size
Target sequence (A8B2U2 whole entry, looked up): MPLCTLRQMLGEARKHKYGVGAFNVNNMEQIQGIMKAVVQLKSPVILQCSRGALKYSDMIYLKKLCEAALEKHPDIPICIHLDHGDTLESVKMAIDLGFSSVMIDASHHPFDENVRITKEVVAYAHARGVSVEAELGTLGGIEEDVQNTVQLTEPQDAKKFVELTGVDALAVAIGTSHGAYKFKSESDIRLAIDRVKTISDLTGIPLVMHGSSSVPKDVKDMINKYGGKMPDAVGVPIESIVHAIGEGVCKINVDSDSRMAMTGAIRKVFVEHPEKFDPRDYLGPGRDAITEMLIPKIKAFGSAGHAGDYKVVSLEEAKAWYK
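40 nM FBPA preincubated 10 min at RT with compound (up to 57.5 uM final), then substrate plus GAPDH/TPI/NAD/arsenate coupling and diaphorase/resazurin added. Fluorescence read after 20 min at RT, 525/598 nm.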
Pf growth 48h = P. falciparum growth inhibition at 48 hours (one generation); P. falciparum luciferase growth in erythrocytes, 48 h; Potency, µM (top dose mostly 28.7 µM), actives largely listed as inhibitors; 310,000 compounds, 5.9% hits; AID 504832
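Erythrocytes infected with P. falciparum carrying an integrated firefly luciferase reporter (2% hematocrit, 0.1% parasitemia final) were exposed to compounds in RPMI 1640 with 0.5% Albumax at 37 C, 5% CO2. Growth inhibition was scored as reduced luminescence.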
Shiga inhibitor = Shiga toxin inhibition; Vero cells, Shiga toxin protein synthesis inhibition reporter; inhibition, % at 38.7 µM; 290,000 compounds, 9.2% hits; AID 2315; in the data active means inhibition mostly above about 28%, no sharp cut-off; inactive means mostly below about 43%
NS1 function inh = influenza NS1 inhibition | Potency, µM (series often up to 46.1 µM) | 270,000 compounds, 0.4% hits | AID 2326; calls by dose curve; further: actives are rising curves; nearly all actives have a fitted effect of over 50% in size
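Read-out: OD600 growth recovery of NS1-expressing budding yeast. Cells grown overnight at 30C in -URA glucose medium, washed, resuspended and diluted 1:100 in 2% galactose assay medium, pH 6.0. Same strain lacking NS1 served as positive control.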
Cycloheximide cs = counter-screen for Shiga toxin inhibitors: cycloheximide protein synthesis inhibition; cell reporter, cycloheximide protein synthesis inhibition counterscreen; max response, %; 300,000 compounds, 12% hits; AID 2314; in the data active means max response mostly above about 13%, no sharp cut-off; inactive means mostly below about 14%; further: read at 38.3 µM for the half of the compounds with a filed dose
Each line names hits and unclear results; the compound was inactive in the other large screens. Unless noted, the call rests on the fitted dose curve; in most records, active means well fitted curve in the direction sought with a large enough effect; inconclusive means small, poorly fitted or top-dose-only effect, or another doubt; inactive means no such curve, though single readings can be large; an effect the other way counts as inactive or inconclusive.

CNC(=O)N1CCC(C(=O)c2c(C)c(C)c(C)c(C)c2C)CC1	Pf growth 96h inconclusive, Pf growth 48h inconclusive
Cc1cccc(-n2nnc(C(=O)N3CCc4ccccc4C3)c2N)c1	Shiga inhibitor 55, Cycloheximide cs 29
Cc1ccc(C(=O)NC2CC3CCCC(C2)N3Cc2ccccc2)cc1 (centres undefined)	Pf growth 96h inconclusive, Pf growth 48h inconclusive
O=C(CN1CCOCC1)Nc1ccc([N+](=O)[O-])cc1	Pf growth 96h inconclusive
Cc1ccc(NC(=S)N/C(=N/S(=O)(=O)c2ccccc2)c2ccccc2)cc1	FBPA Giardia inh inconclusive, Shiga inhibitor 90, Cycloheximide cs 49 (no result: Pf growth 96h)
COCCn1c(-c2ccc(OC(F)(F)C(F)C(F)(F)F)cc2)nc2c1c(=O)[nH]c(=O)n2CC(C)C (centres undefined)	Pf growth 96h 6.6µM (no result: Pf growth 48h)
COc1ccc(CCN(Cc2cc3ccc(C)cc3[nH]c2=O)C(C)=O)cc1OC	Pf growth 48h 2.3µM
CCCCN1C(=O)C(O)(CC(=O)c2ccco2)c2cc(Br)ccc21 (centres undefined)	none
Cc1cccc(Nc2nnc(SCC(=O)Nc3ccccc3[N+](=O)[O-])s2)c1C	Pf growth 96h inconclusive, Pf growth 48h inconclusive, Cycloheximide cs 27
Cc1ccc(Nc2nnc(SCC(=O)Nc3ccccc3[N+](=O)[O-])s2)cc1	Pf growth 96h 10µM
CCCN1C2CCCC1CC(NC(=O)c1ccc(C(C)(C)C)cc1)C2 (centres undefined)	Cycloheximide cs 13
O=S(=O)(/N=C(/Nc1cc(N2CCOCC2)ncn1)c1ccc(F)cc1)c1ccccc1	none (no result: Pf growth 96h)
CC(C)C[C@@H](CC(=O)N[C@@H](CCC(=O)O)CC(=O)O)NC(=O)[C@@H]1CNCC[C@H]1NC(=O)C[C@@H](NC(=O)C[C@H](CO)NC(=O)[C@@H]1CNCC[C@H]1N)C(C)C	none (no result: Pf growth 96h, Pf growth 48h, Shiga inhibitor, NS1 function inh, Cycloheximide cs)
COc1ccccc1N(CC(=O)NC1CCCC1)S(=O)(=O)c1cccc(C(F)(F)F)c1	Pf growth 96h inconclusive, Pf growth 48h 13µM (no result: FBPA Giardia inh, Shiga inhibitor, NS1 function inh, Cycloheximide cs)
CCOc1ccccc1C(=O)N[C@H](C(=O)OCc1cc(=O)oc2cc(C)ccc12)C(C)C	Pf growth 96h inconclusive, Pf growth 48h inconclusive, Cycloheximide cs 26
C=C(C)[C@@H]1CC=C(CN2CCN(Cc3ccccc3)CC2)CC1	Pf growth 96h inconclusive, Pf growth 48h inconclusive
Cn1c(CN2CCCC2)nc2cc(NC(=O)c3ccc(Cl)cc3)ccc21	Pf growth 48h inconclusive, Shiga inhibitor 42, Cycloheximide cs 35 (no result: NS1 function inh)
COc1ccc(C(CCN2CCN(c3ccccc3)CC2)c2c(O)cc(OC)cc2OC)cc1 (centres undefined)	Pf growth 96h 0.47µM, Pf growth 48h 1µM
O=C(c1[nH]nc2c1CCc1ccccc1-2)N1CCN(Cc2ccc3c(c2)OCO3)CC1	Pf growth 96h inconclusive, Pf growth 48h 8.3µM
N#Cc1cnc2nc(SCc3ccccc3)nn2c1	Shiga inhibitor 70, Cycloheximide cs 35
O=C(Nc1cccc(C(F)(F)F)c1)c1cccc(NS(=O)(=O)c2ccc(O)c(C(=O)O)c2)c1	none
CC(=O)Nc1ccc(S(=O)(=O)N(C)CC(=O)OCC(=O)Nc2cc(C)on2)cc1	none (no result: FBPA Giardia inh, Shiga inhibitor, NS1 function inh, Cycloheximide cs)
Cc1nn(C)cc1C(C(=O)NC1CCCCC1)N(C(=O)Cc1cccs1)c1ccc(F)cc1 (centres undefined)	none
CCOC(=O)C1CCCCN1S(=O)(=O)c1cc2c(cc1C)NC(=O)CO2 (centres undefined)	none
COc1ccc(C(Nc2ccccn2)c2c(NC(=O)c3ccco3)sc(C)c2C)cc1OC (centres undefined)	Pf growth 96h 5.2µM, Pf growth 48h inconclusive, Cycloheximide cs 22
CCCCNC(=O)c1cc(-c2ccc(OC)cc2)on1	Pf growth 96h inconclusive, Shiga inhibitor 193.6, Cycloheximide cs 52.0
C/C1=C/CC(C)(C)/C=C/C/C(C)=C/CC1	none (no result: Pf growth 96h, Pf growth 48h, Shiga inhibitor, NS1 function inh, Cycloheximide cs)
COc1ccc(CNC(=O)c2cccc(N3CCCC3=O)c2)cc1	Pf growth 96h inconclusive (no result: Pf growth 48h)
COc1cc(N(C(=O)Cc2cccs2)C(C(=O)NC2CCCCC2)c2cccc(OC)c2OC)ccc1-n1cnnn1 (centres undefined)	Pf growth 48h 10.4µM
CN(C)CCCO[C@@H]1[C@H]2OC(C)(C)O[C@H]2O[C@@H]1[C@H](O)CO	Pf growth 96h inconclusive (no result: FBPA Giardia inh, Shiga inhibitor, NS1 function inh, Cycloheximide cs)
COc1ccc2nc(NC(=O)c3ccc(-n4nc(C)cc4C)cc3)sc2c1	Pf growth 48h inconclusive
COc1cccc(NC(=O)CN(C)C(=O)C2=COCCO2)c1	Pf growth 48h inconclusive (no result: FBPA Giardia inh, Shiga inhibitor, NS1 function inh, Cycloheximide cs)
CC(=O)O[C@@]12CO[C@@H]1C[C@H](O)[C@@]1(C)C(=O)[C@H](O)C3=C(C)[C@@H](OC(=O)[C@H](O)[C@@H](NC(=O)OC(C)(C)C)c4ccccc4)C[C@](O)([C@@H](OC(=O)c4ccccc4)[C@H]21)C3(C)C	none (no result: Pf growth 96h, Pf growth 48h, NS1 function inh)
CC#CC(=O)NCC1(N(C)Cc2ccccc2)Cc2ccccc2C1	Pf growth 96h 7.4µM
Cc1cccc2cc(CNCc3ccccc3)c(Cl)nc12	none
CCC(=O)OC1C(N(C)C)CC(C)O[C@H]1O[C@H]1[C@H](C)[C@@H](O[C@H]2CC(OC)[C@@H](O)C(C)O2)[C@H](C)C(=O)O[C@@H](CC)[C@](C)(O)[C@@H](O)[C@H](C)C(=O)[C@@H](C)C[C@]1(C)O (some centres undefined)	Pf growth 96h 7.6µM (no result: FBPA Giardia inh, Shiga inhibitor, NS1 function inh, Cycloheximide cs)
CCOc1ccc(N2CC(C(=O)Nc3ccc4c(c3)OCO4)CC2=O)cc1 (centres undefined)	none (no result: NS1 function inh)
CCC1CCCCN1C(=S)Nc1cccc(S(=O)(=O)N(C)C)c1 (centres undefined)	none
COc1ccc(NC(=O)C(=S)NC2CCCCC2)cc1	Shiga inhibitor 118, Cycloheximide cs 47
CCc1noc(C)c1C(=O)NNC(=O)c1ccccc1Cl	none (no result: FBPA Giardia inh, Shiga inhibitor, NS1 function inh, Cycloheximide cs)
CSc1nc(N2CCN(C)CC2)c2ccccc2n1	Pf growth 96h 15µM
Cc1ccc(C(=O)N2CCC3(CC2)Oc2ccc(Cl)cc2C(=O)C32CC(c3cccnc3)=NO2)s1 (centres undefined)	Pf growth 96h 13µM, Pf growth 48h inconclusive
COC(=O)Nc1nnc(-c2ccncc2)s1	FBPA Giardia inh inconclusive (no result: Pf growth 96h)
CN1C(=O)C(O)(CC(=O)c2ccccc2O)c2cc(Br)ccc21 (centres undefined)	Pf growth 96h 1.2µM, Pf growth 48h inconclusive
COc1ccc(-c2cc(-n3c(C(F)(F)F)nc4ccccc43)n(CCC#N)n2)cc1	Pf growth 48h 13.1µM (no result: Pf growth 96h)
Cc1ccccc1OCC(=O)Nc1cc(S(=O)(=O)N2CCOCC2)ccc1N1CCCC1	Pf growth 96h 7.4µM, Pf growth 48h 10µM (no result: FBPA Giardia inh, Shiga inhibitor, NS1 function inh, Cycloheximide cs)
Fc1ccc(Nc2nc(N3CCOCC3)nc(N3CCOCC3)n2)cc1Cl	Pf growth 96h 13µM, Pf growth 48h inconclusive (no result: FBPA Giardia inh)
O=C(N/N=C/c1ccc2nccnc2c1)c1ccncc1	Pf growth 96h inconclusive
Cn1c(CN2CCOCC2)nc2cc(NC(=O)c3ccccc3Cl)ccc21	none
CCN1CCN(c2ccc(S(=O)(=O)N3CCOCC3)cc2NC(=O)COc2ccc(F)cc2Cl)CC1	Pf growth 96h 4.7µM, Pf growth 48h inconclusive (no result: FBPA Giardia inh)
Cc1ccc(NC(=O)c2cc(-c3ccccc3)n[nH]2)cc1	Shiga inhibitor 48.9, Cycloheximide cs 39.5
CCCNC(=O)/C=C/c1ccc(C(C)C)cc1	Pf growth 96h 13µM, Pf growth 48h inconclusive, Shiga inhibitor 64, Cycloheximide cs 47
COc1cc(C(=O)NC2CC3CCCC(C2)N3CC(=O)Nc2ccccc2)cc(OC)c1OC (centres undefined)	Pf growth 48h inconclusive
CC1CCCN(C(=O)COC(=O)c2ccc(=O)n(Cc3ccccc3)n2)C1 (centres undefined)	none (no result: FBPA Giardia inh, Shiga inhibitor, NS1 function inh, Cycloheximide cs)
CSc1nc2ncc(C#N)cn2n1	none (no result: NS1 function inh)
